Experimental findings from PubChem BioAssay (Tox21) are described below.

Several values for one entry are separate records, joined by “and”; a condition that tells them apart may be missing. Equal entries are not always repeated. Inconclusive results are not listed. A structure can be active in one record and inactive in another. Activity calls are given as the source filed them. Calls come from the whole dose curve; as a rule, active = well fitted curve in the direction sought with a large enough effect in the repeat runs; inconclusive = weak or mixed curves; inactive = no such curve, though single readings can be large; an effect the other way counts as inactive or inconclusive.
% is set by controls: 0 for no effect and ±100 for the full control effect; potency is the fitted concentration of half-maximal effect.
Note: nearly all actives have a fitted effect of over 40% in size.

The first assay deals with Nuclear receptor subfamily 1 group I member 2 (Homo sapiens) (UniProt O75469). The assay is described as follows: CYP3A4 induction through human pregnane X receptor (PXR) by small molecules, qHTS assay (AID 1346984). Conditions: DPX-2 HepG2 PXR, CYP3A4-luciferin luminescence, 24 h; series mostly up to 46.1 µM; activation: at the top concentration. In short, it runs like this: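 DPX-2 reporter cells; 24h cpd, 37C; Luciferin-IPA 3uM final x3h; One-Glo 30 min RT; lumi read.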
`CC(O)[C@H]1CC[C@H]2[C@@H]3CC[C@@H]4C[C@@H](O)CC[C@]4(C)[C@H]3CC[C@]12C` (stereo partly specified): the “activation” value was -2.77% (inactive).

On to `CC(C)(C)NC[C@H](O)COc1ccccc1C1CCCC1`, for which the “activation” value is 0% [at 20.6 µM] (inactive).

Turning to `OCCN1CCN(CC/C=C2/c3ccccc3Sc3ccc(Cl)cc32)CC1`, the “activation” value was 25.2% [at 20.6 µM] (inactive).

For `CN(C)CC/C=C1/c2ccccc2CSc2ccccc21`, the “activation” value was 8.14% [at 20.6 µM] (inactive).

With `CN1[C@@H]2CC[C@H]1CC(OC(c1ccccc1)c1ccccc1)C2` (stereo partly specified), the Potency result is “inactive and 14.1 µM (active)”.

Turning to `CC(CN(C)C)CN1c2ccccc2Sc2ccc(C(F)(F)F)cc21` (stereo unspecified), the Potency was 12.6 µM (active).

For the compound `C[C@]12C=CC(=O)N[C@@H]1CC[C@@H]1[C@@H]2CC[C@]2(C)[C@@H](C(=O)Nc3cc(C(F)(F)F)ccc3C(F)(F)F)CC[C@@H]12`, the “activation” value is -2.45% (inactive).

As to `CCC(=O)c1ccc2c(c1)N(CCCN1CCN(CCO)CC1)c1ccccc1S2`, the Potency was 14.1 µM (active).

`Nc1ccc(S(=O)(=O)Nc2ncccn2)cc1`: the “activation” value is -5.42% [at 20.6 µM] (inactive).

Regarding `CN(C)CCC=C1c2ccccc2C(C)(C)c2ccccc21`, the Potency was 22.4 µM (active).

Turning to `CCNC(=O)[C@@H]1CCCN1C(=O)[C@H](CCCN=C(N)N)NC(=O)[C@H](CC(C)C)NC(=O)[C@@H](Cc1c[nH]c2ccccc12)NC(=O)[C@H](Cc1ccc(O)cc1)NC(=O)[C@H](CO)NC(=O)[C@H](Cc1c[nH]c2ccccc12)NC(=O)[C@H](Cc1cnc[nH]1)NC(=O)[C@@H]1CCC(=O)N1`, the “activation” value was -18.8% (inactive).

For `C[C@]12CCC(=O)C[C@@H]1CC[C@@H]1[C@@H]2CC[C@]2(C)C=CC[C@@H]12`, the “activation” value is -9.22% (inactive).

In the case of `COc1ccc2c(c1)OC(C)(C)C(c1ccccc1)C2c1ccc(OCCN2CCCC2)cc1` (stereo unspecified), the “activation” value was -4.86% (inactive).

The target is the same in a further assay. The assay is described as follows: Human pregnane X receptor (PXR) activation by small molecules, qHTS assay (AID 1346985). As to conditions: DPX-2 HepG2 CYP3A4-luciferase, 24 h; series mostly up to 38.3 µM; activation: at the top concentration. In short, it runs like this:
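DPX-2 cells (HepG2 co-transfected with a PXR response element and a CYP3A4-promoter luciferase construct) were seeded at 2,000 per well, rested 5 hr at 37C, then exposed to DMSO-dissolved compounds for 24 hr. Activation was read as luciferase luminescence.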
For `CC(O)[C@H]1CC[C@H]2[C@@H]3CC[C@@H]4C[C@@H](O)CC[C@]4(C)[C@H]3CC[C@]12C` (stereo partly specified), the “activation” value was -4.36% (inactive).

`CC(C)(C)NC[C@H](O)COc1ccccc1C1CCCC1`: the “activation” value is 15% [at 17.1 µM] (inactive).

For the compound `OCCN1CCN(CC/C=C2/c3ccccc3Sc3ccc(Cl)cc32)CC1`, the “activation” value was 10.2% [at 17.1 µM] (inactive).

`CN(C)CC/C=C1/c2ccccc2CSc2ccccc21`: the “activation” value is 16.1% [at 17.1 µM] (inactive).

On to `CN1[C@@H]2CC[C@H]1CC(OC(c1ccccc1)c1ccccc1)C2` (stereo partly specified), for which the Potency result was “inactive”.

For `CC(CN(C)C)CN1c2ccccc2Sc2ccc(C(F)(F)F)cc21` (stereo unspecified), the Potency is 25.1 µM (active).

As for `C[C@]12C=CC(=O)N[C@@H]1CC[C@@H]1[C@@H]2CC[C@]2(C)[C@@H](C(=O)Nc3cc(C(F)(F)F)ccc3C(F)(F)F)CC[C@@H]12`, the “activation” value was -1.88% (inactive).

Regarding `CCC(=O)c1ccc2c(c1)N(CCCN1CCN(CCO)CC1)c1ccccc1S2`, the Potency was 25.1 µM (active).

For `Nc1ccc(S(=O)(=O)Nc2ncccn2)cc1`, the “activation” value was 2.38% [at 17.1 µM] (inactive).

Consider `CN(C)CCC=C1c2ccccc2C(C)(C)c2ccccc21`, for which the Potency is 25.1 µM (active).

In the case of `CCNC(=O)[C@@H]1CCCN1C(=O)[C@H](CCCN=C(N)N)NC(=O)[C@H](CC(C)C)NC(=O)[C@@H](Cc1c[nH]c2ccccc12)NC(=O)[C@H](Cc1ccc(O)cc1)NC(=O)[C@H](CO)NC(=O)[C@H](Cc1c[nH]c2ccccc12)NC(=O)[C@H](Cc1cnc[nH]1)NC(=O)[C@@H]1CCC(=O)N1`, the “activation” value is -10.6% (inactive).

Consider `C[C@]12CCC(=O)C[C@@H]1CC[C@@H]1[C@@H]2CC[C@]2(C)C=CC[C@@H]12`, for which the “activation” value is -2.3% (inactive).

On to `COc1ccc2c(c1)OC(C)(C)C(c1ccccc1)C2c1ccc(OCCN2CCCC2)cc1` (stereo unspecified), for which the Potency was 15.8 µM (active).
